High-throughput results (PubChem)
Rows were chosen to be rich in hits. Some 19% of all compounds tested hit in one or more screens of this group.
DT40 TDP1 no CPT – qHTS for Inhibitors of human tyrosyl-DNA phosphodiesterase 1 (TDP1): qHTS in cells in absence of CPT; DT40 Tdp1-/- hTDP1 cells, no CPT, ATP luminescence, 48 h; Potency, µM (top dose mostly 46.2 µM), hits mostly inhibitors; 420,000 compounds, 15% hits; AID 686978, 2013; also: nearly all actives have a fitted effect of over 55% in size
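No-CPT arm: Tdp1-/-;hTDP1 DT40 cells (400/well) plus compounds, incubated ≥48 hr at 37 °C. Readout CellTiter-Glo luminescence.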
IL-1B inflam inh – inhibitors of inflammasome signaling (IL-1 beta secretion); THP-1 LPS/ATP IL-1B secretion, AlphaLISA, 16 h; hits give low values; activity change, % at 57.5 µM; 360,000 compounds, 4.7% hits; AID 743279; in the data active = activity change below about -50%; inconclusive = mostly about -30% to -49%
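THP-1 cells pretreated 1 hr with compounds (up to 57.5 uM final), then stimulated with LPS (250 ng/mL final) plus ATP (1.25 mM final); secreted IL-1B measured by AlphaLISA after 16 hr, decreased signal indicating inhibition.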
DT40 TDP1 CPT – growth inhibition of DT40 Tdp1-/-;hTDP1 cells with camptothecin (screen for TDP1 inhibitors); Potency, µM (doses to about 46.2 µM), hits mostly inhibitors; 420,000 compounds, 12% hits; chicken DT40 Tdp1-/-;hTDP1 cells + 20 nM CPT, ATP luminescence, 48 h; AID 686979; also: nearly all actives have a fitted effect of over 55% in size
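Chicken DT40 Tdp1-/- cells complemented with human TDP1, 400 cells/well, exposed to compounds plus 20 nM camptothecin for at least 48 h at 37 C; viability read as ATP content by CellTiter-Glo luminescence.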
HT1080 IDH1KD tx – kills HT-1080 cells with IDH1 knockdown | 360,000 compounds, 2% hits | Potency, µM (series often up to 46.1 µM), hits mostly cytotoxic | HT-1080 IDH1 knockdown viability, ATP luminescence, 48 h | AID 686971
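HT-1080-IDH1KD cells (IDH1 knocked down), 750/well in RPMI with 5% FBS, treated with compound 48 h at 37 degrees C. Viability by CellTiter-Glo luminescence, normalised to DMSO and no-cell wells; concentration-response curves classed.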
HT1080NT lethal – kills 2HG-producing HT-1080-NT fibrosarcoma cells | HT-1080-NT fibrosarcoma viability, CellTiter-Glo ATP luminescence, 48 h | Potency, µM (series often up to 46.1 µM), actives largely listed as cytotoxic | 360,000 compounds, 1.6% hits;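 also: NT is the 2HG producing partner of a matched IDH1 knockdown line; nearly all actives have a fitted effect of over 55% in size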
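Fibrosarcoma NT cells, 750 per well in 5% FBS RPMI, were exposed to compound for 48 hours. Viability: CellTiter-Glo luminescence.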
Each line names hits and unclear results; the compound was inactive in the other large screens. Unless noted, calls follow the shape of the dose curve; as a rule, active = well fitted curve in the direction sought with a large enough effect; inconclusive = small, poorly fitted or top-dose-only effect, or another doubt; inactive = no such curve, though single readings can be large; an effect the other way counts as inactive or inconclusive.

O=C(Nc1cccnc1)c1ccc(Cl)c(S(=O)(=O)N2CCc3ccccc32)c1	none
CC1(C)CC(=O)C(C(c2ccccc2F)C2C(=O)CC(C)(C)CC2=O)C(=O)C1	none
CN(C(=O)c1ccc(COc2ccccc2Cl)o1)c1ccccc1	none
CN(C(=O)c1ccc(NC(=O)Cc2cccc(NC(=O)C3CCCN(C(=O)CCc4ccccc4)C3)c2)cc1)C1CCCC1 (configuration not stated)	DT40 TDP1 no CPT inconclusive, DT40 TDP1 CPT 29µM
CSCCC(NC(=O)c1ccc(Cl)c([N+](=O)[O-])c1)C(=O)N1CCN(C/C=C/c2ccccc2)CC1 (configuration not stated)	DT40 TDP1 no CPT inconclusive, IL-1B inflam inh -103, DT40 TDP1 CPT 18µM
COc1ccc(OC)c(CN2CCN(C(=O)c3cccc(S(=O)(=O)N(C)c4ccccc4)c3)CC2)c1	DT40 TDP1 no CPT 13µM, DT40 TDP1 CPT 18µM
CCOC(=O)c1c(Nc2ccc(F)cc2)nnc(-c2ccccc2)c1-c1ccccc1	DT40 TDP1 no CPT 18µM, DT40 TDP1 CPT 23µM (no result: IL-1B inflam inh, HT1080 IDH1KD tx, HT1080NT lethal)
Cc1c(C(=O)N2CCN(CC(=O)Nc3ccccc3Cl)CC2)oc2ccc(Br)cc12	DT40 TDP1 CPT inconclusive
N#C/C(=C\c1ccc(F)c(Cl)c1)S(=O)(=O)c1ccccn1	none
CCN(c1ccccc1)S(=O)(=O)c1ccc(NC(=O)c2cc(=O)c3ccccc3o2)cc1	none (no result: IL-1B inflam inh, HT1080 IDH1KD tx, HT1080NT lethal)
COc1ccc(NC(=O)C2CCCN2S(=O)(=O)c2ccc3c(c2)CC(C)N3C(C)=O)cc1OC (configuration not stated)	DT40 TDP1 CPT inconclusive
COc1ccc(C2C3=C(N=C4SCC(=O)N42)c2ccccc2CC3)cc1OC (configuration not stated)	DT40 TDP1 no CPT 14.6µM, DT40 TDP1 CPT 14.6µM
CCN(CC)C(=O)CSc1nnc(CCCCCNC(=O)OC(C)(C)C)o1	none
COc1ccc(CNC(=O)C2CCC(=O)N(CCCN3CCCC3=O)C2)c(OC)c1 (configuration not stated)	none
Cc1cc[n+](CCC2CCCCC2)cc1	DT40 TDP1 no CPT 11µM, DT40 TDP1 CPT 10µM (no result: IL-1B inflam inh, HT1080 IDH1KD tx, HT1080NT lethal)
CC(=O)NCc1ccc(S(=O)(=O)NC(C(=O)O)C(C)C)cc1 (configuration not stated)	none
CC(=O)c1ccc(Sc2ccccn2)c([N+](=O)[O-])c1	none
Cc1ccn(C(=O)c2ccc(NC(=O)C3CC3)cc2)n1	DT40 TDP1 no CPT inconclusive
Cc1ccc(S(=O)(=O)N(C)C)cc1NC(=S)NC(=O)C12CC3CC(CC(C3)C1)C2	DT40 TDP1 no CPT 8.2µM, DT40 TDP1 CPT 9.2µM
CCNC(=O)NC(=O)C(C)Sc1nc2ccccc2n1CC(C)C (configuration not stated)	DT40 TDP1 no CPT 16µM, DT40 TDP1 CPT 18µM
CC1CCc2c(sc(NC(=O)C3c4ccccc4Oc4ccccc43)c2C(=O)OC(C)C)C1 (configuration not stated)	none (no result: IL-1B inflam inh, HT1080 IDH1KD tx, HT1080NT lethal)
CCn1c2ccc(C)cc2c2nnc(SCCN3CCCCC3)nc21	DT40 TDP1 no CPT 16µM, IL-1B inflam inh -66, DT40 TDP1 CPT inconclusive, HT1080 IDH1KD tx 23µM, HT1080NT lethal inconclusive
CCn1cc(S(=O)(=O)c2cc(C)cc(C)c2)c(=O)c2cc(F)c(N3CCOCC3)cc21	DT40 TDP1 CPT inconclusive (no result: IL-1B inflam inh, HT1080 IDH1KD tx, HT1080NT lethal)
C[C@@H]1CN([C@H](C)CO)C(=O)c2cc(Br)cnc2O[C@H]1CN(C)C	none
COc1ccc(F)c(CN2CCOc3ccc(CN4CCC(Oc5cccnc5)CC4)cc3C2)c1	DT40 TDP1 no CPT inconclusive (no result: IL-1B inflam inh, HT1080 IDH1KD tx, HT1080NT lethal)
COc1cc(NC2CCCCC2O)c2nc(-c3ccc(Cl)cc3)ccc2c1 (configuration not stated)	DT40 TDP1 no CPT inconclusive, DT40 TDP1 CPT 20.6µM, HT1080 IDH1KD tx inconclusive, HT1080NT lethal inconclusive
Cc1ccc2[nH]c(=O)c(CN(CCCN(C)C)C(=S)NCCc3ccccc3)cc2c1	DT40 TDP1 no CPT inconclusive, IL-1B inflam inh -67.5, DT40 TDP1 CPT inconclusive, HT1080 IDH1KD tx 18.4µM, HT1080NT lethal 18.4µM
CC(C)(C)Cc1c(-c2ccccc2)nc2ccc(Cl)cn12	DT40 TDP1 no CPT 23µM, DT40 TDP1 CPT 23µM
